For 58 compounds, growth inhibition results are on record in PubChem BioAssay AID1979 (Broad Institute, 2009).

In all, about 300,000 compounds went through this assay and about 1,700 (0.57%) were called active. Roughly 2% stayed inconclusive and do not appear here. This excerpt belongs to a sample that is enriched for actives. Unmarked numbers belong to inactive results.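 Rule for the calls: active = growth inhibition above about 58% in most replicates (limit read from the data, passing the limit was not always enough); inconclusive = exactly half the replicates above a set limit; inactive = most replicates below a set limit.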

The assay can be described thus: C. albicans growth inhibition with fluconazole, primary screen, CaCi-2 strain, Alamar Blue fluorescence (AID 1979).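 Note: all wells also contain fluconazole at 8 µg/ml as a sub-toxic cotreatment; 0% = median of DMSO wells and 100% = median of geldanamycin control wells.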 The settings on record: C. albicans CaCi-2 (fluconazole-resistant clinical isolate) + fluconazole, 48 h, hits give high values, concentration not given here. On the technique in general: Alamar Blue is a resazurin reagent that responds to reducing activity.
Regarding `COc1ccc(-c2cc(=O)oc3cc(OC(C)C(=O)NCC4CCC(C(=O)O)CC4)ccc23)cc1` (stereo not drawn), the growth inhibition was -4.33%.
For `CN(C)CCNC(=O)c1[nH]nc2c1CCc1ccccc1-2` the value was -8.27%; for `Cc1ccc(C(=O)Nc2c(C#N)c(C)c(C)n2Cc2ccccc2)cc1`, -7.7%; for `CC1CCCN(S(=O)(=O)c2ccc(C(=O)Nc3nnc(-c4ccncc4)o3)cc2)C1` (stereo not drawn), 18.1%.
The result for `Brc1cnc2ccccc2c1N1CCCCC1` reads 0.784%.
The result for `O=C(/C=C/c1ccco1)Nc1cccc(-c2nc3ccccc3[nH]2)c1` reads 91.5% (active); that for `CCOc1ccc(S(=O)(=O)NCCC(=O)NCC(C)(C)N2CCOCC2)cc1`, -1.97%; that for `COc1cccc(/C=N/Nc2cc(C)nc(-c3ccccc3O)n2)c1O`, 112% (active).
As to `COc1ccccc1NC(=O)COC(=O)c1ccccc1SCC(=O)N1CCCC1`, the growth inhibition is 4.29%.
Take `CCN(CC(=O)Nc1cc(Cl)ccc1C)C(=O)CSCc1ccc(C)cc1`: the growth inhibition is -5.77%.
As for `C[C@@H]1C[C@@H]2O[C@H]2/C=C\C=C\C(=O)Cc2c(Cl)c(O)cc(O)c2C(=O)O1`, the growth inhibition is 84.1% (active).
Take `COc1ccc2nc(N3CCN(C(=O)c4ccc([N+](=O)[O-])o4)CC3)sc2c1`: the growth inhibition is 13.6%.
Take `COc1ccc(/C=N/NC(=O)c2cc(-c3cccc(C)c3)nc3ccccc23)cc1O`: the growth inhibition was 34.6%.
The result for `Cc1cccc(NC(=O)COC(=O)CCc2ccccc2)c1C` reads 0.193%; that for `Cc1sc2ncnc(N3CCC(C(=O)NNC(=O)c4ccc(F)cc4)CC3)c2c1C`, 11%; that for `COc1ccc(C(=O)NC(=S)NNC(=O)CCc2ccccc2)cc1`, 114% (active).
For `COc1ccc(C(=O)NCCCN2CCOCC2)cc1Br` the value was -0.331%.
The result for `CCc1ccc2nc3sc(C(=O)Nc4nnc(CC)s4)c(N)c3cc2c1` reads 44%.
On to `C/C(=N\NC(=O)CC(C)C)c1c(C(F)(F)F)[nH]n(-c2nc3ccccc3s2)c1=O`, for which the growth inhibition was 8.15%.
The result for `COc1cccc(C(=O)NNC(=O)c2ccccc2Br)c1` reads 110% (active).
The result for `Cc1cc(C(=O)NNC(=S)NC(C)c2ccccc2)cs1` (stereo not drawn) reads 12.8%; that for `CCc1ccccc1NC(=O)c1cc(-c2ccc3c(c2)OCO3)on1`, -0.103%.
For `CC1CN(S(=O)(=O)c2ccccc2)C(C)CN1S(=O)(=O)c1ccccc1` (stereo not drawn) the value was 3.32%; for `Cc1ccc(NC(=O)c2cnc(SCC(=O)NCC3CCCO3)n(C)c2=O)cc1` (stereo not drawn), -0.731%.
Consider `O=C1CCCN1C(=O)COc1ccc([N+](=O)[O-])cc1`, for which the growth inhibition was 4.3%.
The result for `CCC1(c2ccccc2)NC(=O)N(CC(=O)Nc2ccccc2C(=O)NC2CCCC2)C1=O` (stereo not drawn) reads 2.41%; that for `O=C(O)c1ccc(S(=O)(=O)N2CCC(Cc3ccccc3)CC2)cc1`, -2.12%.
For `CCOC(=O)N1CCN(C(c2cccnc2)c2ccc3cccnc3c2O)CC1` (stereo not drawn) the value was -9.67%; for `CC(=O)c1cnc(SCCN2C(=O)c3ccccc3C2=O)nc1C`, -3.43%; for `CCOc1cc(N2CCOCC2)c(OCC)cc1NC(=O)COc1cccc(Cl)c1`, 18.5%.
In the case of `CCOC(=O)c1c(C)[nH]c(C(=O)OCC(=O)N2CCCC2=O)c1C`, the growth inhibition is -3.16%.
In the case of `O=C(COC(=O)c1ncc(Cl)c(Cl)c1Cl)NC1CCS(=O)(=O)C1` (stereo not drawn), the growth inhibition was -0.837%.
For `CCn1c(/C=C/c2ccc([N+](=O)[O-])o2)nc2ccccc2c1=O` the value was 99.4% (active).
`Cc1ccc(C)c(N2CCN(C(=O)Cn3ncn4cccc4c3=O)CC2)c1`: the growth inhibition is -9.35%.
The result for `Oc1c(Cl)cc(Cl)c(Cl)c1Cc1c(O)c(Cl)cc(Cl)c1Cl` reads 110% (active).
With `Cc1ccc(SCC(=O)Nc2nncs2)cc1`, the growth inhibition is -2.98%.
Consider `Cc1c(Cl)c([N+](=O)[O-])nn1CCCC(=O)Nc1cc(Cl)ccc1Cl`, for which the growth inhibition was 0.816%.
Take `O=C(NCCC1CCCCN1S(=O)(=O)c1cccs1)C(=O)Nc1ccc(F)cc1F` (stereo not drawn): the growth inhibition was 7.39%.
Regarding `CC(=O)Nc1ccc(NC(=O)COc2ncnc3ccccc23)cc1`, the growth inhibition is -12.4%.
For the compound `COc1ccc(C(=O)NC(=S)NNC(=O)c2c(-c3ccccc3)noc2C)cc1`, the growth inhibition was 32.7%.
For `Cc1nc2ccccn2c(=O)c1NC(=O)c1cccs1` the value was 0.647%.
For `OCCCNc1nc(-c2ccccc2)c2cc(Cl)ccc2n1`, the growth inhibition is 14.2%.
Take `Cc1ccc(NNC(=O)c2c(F)cccc2Cl)cc1Cl`: the growth inhibition is 3.83%.
The result for `Cc1ccc(N2CC(C(=O)Nc3cc(Cl)ccc3-n3cncn3)CC2=O)cc1` (stereo not drawn) reads -4.63%; that for `O=C(COC(=O)c1cccs1)Nc1ccccc1Cl`, 7.55%.
As to `Cc1cccc(NC(=O)CN2C(=O)c3ccccc3C2=O)c1C`, the growth inhibition is -5.98%.
Turning to `CN(/C(=N/S(=O)(=O)c1cccs1)c1ccccc1)c1ccc(O)cc1`, the growth inhibition is 117% (active).
The result for `O=C1CCCCC1Sc1ccc(Cl)cc1[N+](=O)[O-]` (stereo not drawn) reads -3.28%.
For `COc1ccccc1OCc1ccc(C(=O)NC(C)c2ccccc2)o1` (stereo not drawn) the value was -11.7%; for `COc1ccccc1-n1ccnc(SCC(=O)NC2CCCCC2)c1=O`, -2.58%; for `Cc1cccc(NC(=O)c2ccc([N+](=O)[O-])o2)c1`, 83.3% (active).
As for `CN(CC(=O)Nc1cccc(F)c1)C(=O)C1=COCCO1`, the growth inhibition is -19.9%.
Take `CC1(C)CC(N2CCN(C(c3ccccc3)c3ccccc3)CC2)=CC(=[N+]2CCCCC2)C1`: the growth inhibition is 95.7% (active).
Consider `CC(=O)N(CC(O)CO)c1c(I)c(C(=O)NCC(O)CO)c(I)c(C(=O)NCC(O)CO)c1I` (stereo not drawn), for which the growth inhibition is -2.27%.
With `O=C(N/N=C/c1ccccn1)c1cccnc1`, the growth inhibition was 6.91%.
For `CC(CN1CCC(n2nccc2NC(=O)C2CCCC2)CC1)c1ccccc1` (stereo not drawn) the value was -5.12%.
The result for `O=C(NNC(=O)c1ccc(Cl)cc1Cl)c1cccs1` reads -3.73%; that for `CC(NS(=O)(=O)c1ccc(Br)cc1)C(=O)NCC1CCCO1` (stereo not drawn), -9.65%.
